Data on eight compounds can be found in PubChem BioAssay (NCATS).

A short description of assay [1]: Cell Viability - H-4-II-E (AID 543).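 Further: cells exposed to compound for 40 hours; on the % scale 0 is the no-effect control and ±100 the full control effect; nearly all actives have a fitted effect of over 35% in size.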 Put shortly: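 Cells seeded at 1500 per well and rested 5 hr; compounds added; 40 hr incubation at 37 °C; CellTiter-Glo added, 20 min at room temperature; luminescence read. Hill-equation fits gave AC50.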
Assay [2] is described as follows: Cell Viability - SH-SY5Y (AID 544).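 Further: cells exposed to compound for 40 hours; nearly all actives have a fitted effect of over 55% in size.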 As to conditions: SH-SY5Y neuroblastoma cell viability; viability change, negative = cytotoxic: at 92.2 µM (top of the series). Put shortly: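 Cells were plated at 1500 per well and allowed 5 hr at 37 °C. Compounds were added across a concentration range and incubated 40 hr at 37 °C. CellTiter-Glo was added for 20 min at room temperature before luminescence reading.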

Assay [3] in a line: Cellular Toxicity (caspase-3) Jurkat (AID 655).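 Further: cells exposed to compound for 16 h at 37 °C before reading.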 The settings on record: Jurkat caspase-3 activation, luminescence; caspase-3 activation: at 92.2 µM (top of the series), DMSO = 0%, tamoxifen = 100%. Put shortly:
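Jurkat cells (5000/well) in complete medium were treated with compounds for 16 hr at 37 °C, then Caspase-Glo 3/7 luminescence was read after 20 min at room temperature. Data normalized to DMSO (basal) and 100 uM tamoxifen (100%); AC50 from Hill fit.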

Assay [4] in a line: Cell Viability - LYMP2-001 (AID 921).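 Further: 0% = DMSO only and full inhibition = tetraoctylammonium bromide control wells; nearly all actives have a fitted effect of over 70% in size.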 Put shortly: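 Human lymphoblastoid cells (Coriell), 2500 per well, were preincubated 5 hr at 37 C, then exposed to compounds in complete medium for 24 hr at 37 C. Cellular ATP was read by CellTiter-Glo luminescence; AC50 from Hill fits of concentration-response data.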
Assay [5] is described as follows: MultiTox-Fluor Cytotoxicity Assay - LYMP1-003 - Live Cells (AID 962).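 Further: cells exposed to compound for 16 hours at 37 °C; 0% = DMSO only and full loss = 92 µM tetraoctylammonium bromide; cytotoxic hits lower the live-cell protease signal.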 Put shortly:
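Acute cytotoxicity is scored as a drop in live-cell protease activity in human lymphoblastoid LYMP1-003 cells after 16 hr compound exposure at 37 C. AC50 values come from Hill-equation modelling of concentration-response data.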

Assay [6] in a line: Cell Viability - LYMP2-004 (AID 966).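 Further: plate controls were DMSO only for no effect and tetraoctylammonium bromide control for full effect; nearly all actives have a fitted effect of over 65% in size.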 The gist of the method:
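qHTS cytotoxicity: human lymphoblastoid line, 24 hr compound treatment, 37 C, complete medium. Viability read as cellular ATP via luciferase luminescence; tetraoctylammonium bromide served as positive control.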

Assay [7] is described as follows: Cell Viability - LYMP2-015 (AID 971).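 Further: 0% = DMSO only and full effect = 92 µM tetraoctylammonium bromide; nearly all actives have a fitted effect of over 55% in size.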 Put shortly:
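Cells are seeded at 2500 per well and incubated 5 hr at 37 C. Compounds are added across a concentration series for 24 hr at 37 C. CellTiter-Glo is added, and luminescence is read after 30 min at room temperature.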

Assay [8] in a line: Cell Viability - LYMP2-019 (AID 973).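 Further: 0% = DMSO alone and full effect = 92 µM tetraoctylammonium bromide; nearly all actives have a fitted effect of over 55% in size.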 The gist of the method: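 Cytotoxicity is scored as a concentration-dependent drop in cellular ATP after cells (2500/well) receive compound for 24 hr at 37 C. Tetraoctylammonium bromide serves as positive control.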
Assay [9] in a line: Cell Viability - LYMP2-021 (AID 974).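 Further: compound exposure lasts 24 hours at 37 °C; on the % scale 0 is the no-effect control and ±100 the full control effect; nearly all actives have a fitted effect of over 55% in size.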 Put shortly:
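Loss of cellular ATP, measured with a luciferase-based CellTiter-Glo readout, serves as the toxicity signal in human lymphoblastoid cells treated for 24 hours at 37 C. Potency is reported as AC50 from a standard Hill model.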

Assay [10] can be described thus: Cell Viability - LYMP2-025 (AID 976).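 Further: plate controls were DMSO only for no effect and tetraoctylammonium bromide control for full effect.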 The gist of the method: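 Acute cytotoxicity is scored as a concentration-dependent fall in intracellular ATP, measured by luciferase luminescence, in human lymphoblastoid LYMP2-025 cells exposed to compound for 24 hours at 37 C. AC50 values come from standard Hill fits.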
Assay [11] in a line: Cell Viability - LYMP2-006 (AID 978). Further: on the % scale 0 is the no-effect control and ±100 the full control effect; nearly all actives have a fitted effect of over 60% in size. The gist of the method:
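Human lymphoblastoid cells, 2500 per well, were preincubated 5 hr at 37 C, then exposed to compounds for 24 hr at 37 C in complete medium. Viability was read as intracellular ATP by CellTiter-Glo luminescence; AC50 from Hill-equation fits of qHTS concentration-response data.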

The nature of assay [12]: Cell Viability - LYMP2-007 (AID 979).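 Further: cells exposed to compound for 24 h before reading; 0% = DMSO only and the negative end = 92 µM tetraoctylammonium bromide; nearly all actives have a fitted effect of over 60% in size.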 Put shortly: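 Cells are seeded at 2500 per well and rested 5 hr. Compounds are then added over a concentration series for 24 hr at 37 C. CellTiter-Glo is added for 30 min at room temperature before luminescence reading.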
Assay [13] in a line: Cell Viability - LYMP2-014 (AID 983).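 Further: plate controls were DMSO only for no effect and 92 µM tetraoctylammonium bromide for full effect; nearly all actives have a fitted effect of over 50% in size.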 The gist of the method: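 Cells are plated at 2500/well and left 5 hr at 37 C. Compounds are added across a concentration range and incubated 24 hr at 37 C in complete medium. CellTiter-Glo is added, and luminescence is read after 30 min at room temperature.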
The nature of assay [14]: Cell Viability - LYMP2-018 (AID 985).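 Further: compound exposure lasted 24 hr at 37 °C; plate controls were DMSO only for no effect and tetraoctylammonium bromide at 92 µM for full effect; nearly all actives have a fitted effect of over 50% in size.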 Put shortly: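 Seed 2500 lymphoblastoid cells per well, incubate 5 hr at 37 C, add compound and incubate 24 hr at 37 C, add CellTiter-Glo, wait 30 min at room temperature, then read luminescence.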
Assay [15] in a line: Cell Viability - LYMP2-020 (AID 986). Put shortly: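 Seed 2500 cells per well and incubate 5 hr at 37 C. Add compounds at a concentration series and incubate 24 hr at 37 C. Add CellTiter-Glo, wait 30 min at RT, read luminescence, and fit a Hill curve for AC50.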
Assay [16] can be described thus: Cell Viability - LYMP2-022 (AID 987). Put shortly: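 Cells were seeded at 2500 per well, rested 5 hr at 37 C, and treated with titrated compounds for 24 hr at 37 C. Cellular ATP was then quantified by luciferase luminescence, and AC50 values were derived from Hill-modelled concentration-response curves.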
Assay [17] in a line: Cell Viability - LYMP2-026 (AID 989). Further: on the % scale 0 is the no-effect control and ±100 the full control effect; nearly all actives have a fitted effect of over 50% in size. Put shortly: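 Cells are seeded at 2500 per well and held 5 hr at 37 C. Compounds are added in concentration series for 24 hr, then CellTiter-Glo reagent is applied and luminescence read.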
Assay [18] can be described thus: Cell Viability - LYMP1-002 - Assay at 40 hr (AID 994).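 Further: 0% = DMSO only and full inhibition = 92 µM tetraoctylammonium bromide; nearly all actives have a fitted effect of over 60% in size.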 The gist of the method: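 Cells are plated at 2500 per well and rested 5 hr at 37 C. Compounds are added and incubated 40 hr at 37 C. CellTiter-Glo reagent is added for 30 min at room temperature before luminescence is read.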
Assay [19] is described as follows: qHTS assay for small molecule agonists of retinoid X receptor alpha signaling (AID 588544). The settings on record: HEK293T RXRa-UAS-bla, beta-lactamase reporter, 18 h; 530 nm emission. In general terms: In qHTS, concentration-response curves come from the screen itself.
A short description of assay [20]: qHTS assay for small molecule antagonists of the retinoid-related orphan receptor gamma (ROR-gamma) signaling pathway - cell viability counter screen (AID 720652; active means well fitted curve in the direction sought with a large enough effect in the repeat runs; an effect the other way counts as inactive or inconclusive;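 further: CHO reporter cells with doxycycline-induced ROR-gamma expression; compound exposure lasted 16 hr before ATP read; on the % scale 0 is the no-effect control and ±100 the full control effect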). Put shortly:
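Steps: seed CHO cells bearing TET-inducible ROR and ROR response element-luciferase; rest 5 hr at 37 C; add compound, then doxycycline; incubate 16 hr; add CellTiter-Glo and read luminescence as ATP-based viability.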

The structures appear in SMILES notation. “And” between values parts separate entries of the source, which are not always exact repeats. Equal entries are not always repeated. Records with an inconclusive call do not appear. The source made the active and inactive calls. Unless noted, the call rests on the fitted dose curve; in most records, active means well fitted curve in the direction sought with a large enough effect; inconclusive means small, poorly fitted or top-dose-only effect, or another doubt; inactive means no such curve, though single readings can be large; an effect the other way counts as inactive or inconclusive.

Consider `CCCN(CCC)c1c([N+](=O)[O-])cc(C(F)(F)F)cc1[N+](=O)[O-]`, for which the Potency result in [1], in assay [2], in [4], in assay [6], in assay [7] and in [8] was “inactive” throughout. For the same compound, the Potency result in [9], in assay [10], in assay [11], in assay [12], in assay [13] and in [14] was “inactive” throughout. Besides, the Potency result in [15], in assay [16], in [17], in assay [18] and in [20] was “inactive” each time. Also, the caspase-3 activation in assay [3] was 2.21% (inactive). Further, the compound was classed as inactive in assay [5]. For the same compound, the max response in [19] was -17.3% and 1.94%.
For the compound `Nc1ccccc1-c1ccccc1`, the Potency result in [1], in assay [2], in assay [4], in assay [6], in assay [7] and in [8] was “inactive” throughout. Besides, the Potency entry in [9], in assay [10], in assay [11], in assay [12], in [14] and in assay [15] was “inactive” in each case. Moreover, the Potency entry in assay [17], in assay [18] and in [20] was “inactive” throughout. For the same compound, the caspase-3 activation in assay [3] is 2.93% (inactive). The outcome in assay [5] was inactive. Besides, the max response in assay [19] stood at 14.6%.
Regarding `O=[N+]([O-])c1ccccc1-c1ccccc1`, the Potency result in assay [1], in assay [2], in [4], in [7], in assay [8] and in assay [9] was “inactive” each time. For the same compound, the Potency result in assay [10], in assay [11], in assay [12], in assay [13], in [14] and in [15] was “inactive” throughout. Besides, the Potency entry in [16], in assay [17], in [18] and in assay [20] was “inactive” each time. In addition, in [3], the caspase-3 activation is 0.923% (inactive). Further, the outcome in assay [5] was inactive. In addition, in [19], the max response was -6.95%.
For the compound `COC(=O)c1ccccc1N`, the Potency entry in assay [1], in assay [2], in [4], in assay [6], in assay [8] and in assay [9] was “inactive” throughout. In addition, the Potency result in assay [10], in assay [11], in assay [12], in [13], in assay [14] and in [15] was “inactive” throughout. For the same compound, the Potency entry in [16], in [17], in assay [18] and in [20] was “inactive” in each case. In assay [3], the caspase-3 activation is 1.63% (inactive). Moreover, the compound was classed as inactive in assay [5]. The max response in assay [19] was -15.1%.
Regarding `Cc1cc(-c2cc(C)c(N)c(C)c2)cc(C)c1N`, the Potency result in assay [1], in [2], in assay [4], in assay [6], in assay [7] and in assay [8] was “inactive” in each case. The Potency entry in assay [9], in assay [10], in assay [11], in assay [12], in assay [13] and in assay [14] was “inactive” each time. Moreover, the Potency result in assay [15], in assay [16], in [17], in assay [18] and in assay [20] was “inactive” each time. In addition, in assay [3], the caspase-3 activation is 1.01% (inactive). Moreover, the call in assay [5] was inactive. For the same compound, the max response in [19] is -7.36%.
As to `Oc1cc(Cl)cc(Cl)c1`, the Potency entry in assay [1], in [2], in assay [4], in assay [6], in [7] and in assay [8] was “inactive” each time. Also, the Potency entry in assay [9], in [10], in assay [11], in [12], in assay [13] and in assay [14] was “inactive” in each case. The Potency entry in [15], in [16], in assay [17], in assay [18] and in assay [20] was “inactive” in each case. The caspase-3 activation in [3] is -0.202% (inactive). Further, in [5], the compound was classed as inactive. In [19], the max response was -13.2%.
`OCCCCO`: the Potency entry in [1], in assay [2], in assay [4], in assay [6], in assay [7] and in assay [8] was “inactive” throughout. The Potency entry in assay [9], in assay [10], in assay [11], in assay [12], in assay [13] and in assay [14] was “inactive” throughout. Besides, the Potency result in [15], in assay [16], in assay [17], in assay [18] and in assay [20] was “inactive” in each case. Also, in assay [3], the caspase-3 activation was -0.218% (inactive). The compound was classed as inactive in [5]. Besides, the max response in [19] was found to be 1.71%.
Consider `Nc1ccc(-c2ccc(N)cc2)cc1`, for which the Potency result in [2], in [4], in assay [6], in [7], in assay [8] and in assay [9] was “inactive” throughout. The Potency entry in assay [10], in assay [11], in assay [12], in assay [13], in [14] and in assay [15] was “inactive” throughout. Further, the Potency result in [16], in assay [17], in assay [18] and in [20] was “inactive” each time. For the same compound, the caspase-3 activation in [3] was 0.684% (inactive). The result in assay [5] was inactive. For the same compound, the max response in assay [19] was -10.1%.
